Among all 5,500 compounds or so, about 2,000 (36%) were called active. About 18% were inconclusive and are not listed. Cut-off read from the data, not from the text of the source: active = normalized growth mostly below about 0.91 (no sharp cut-off); inconclusive = no clear call, values can overlap the other calls; inactive = mostly above about 0.92. This is one part of the list.
Test: chemical genetic growth profiling, strain panel (AID 1159580);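 note: tested at 20 µM; growth read once vehicle control cultures reached saturation at 30 °C; 1 = growth at the plate median or of vehicle wells; lower values mean less growth of the strain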
Settings: growth OD

Measured: normalized growth

NC(=O)c1ccc[n+]([C@@H]2O[C@H](COP(=O)([O-])OP(=O)(O)OC[C@H]3O[C@@H](n4cnc5c(N)ncnc54)[C@H](OP(=O)(O)O)[C@@H]3O)[C@@H](O)[C@H]2O)c1
inactive: S. cerevisiae deletion strains, locus YAL013W, strain DEP1, stronger effect = lower value 1.02 | S. cerevisiae deletion strains, locus YBR021W, strain FUR4, stronger effect = lower value 1 | S. cerevisiae deletion strains, locus YBR229C, strain ROT2, stronger effect = lower value 1.03 | S. cerevisiae deletion strains, locus YCL029C, strain bik1, stronger effect = lower value 1 | S. cerevisiae deletion strains, locus YDL035C, strain GPR1, stronger effect = lower value 1.06 | S. cerevisiae deletion strains, locus YDL074C, strain BRE1, stronger effect = lower value 1.02 | S. cerevisiae deletion strains, locus YDL101C, strain DUN1, stronger effect = lower value 1.02 | S. cerevisiae deletion strains, locus YDL134C, strain PPH21, stronger effect = lower value 1.02 | S. cerevisiae deletion strains, locus YDL185W, strain tfp1, stronger effect = lower value 0.994 | S. cerevisiae deletion strains, locus YDL192W, strain arf1, stronger effect = lower value 1.01 | S. cerevisiae deletion strains, locus YDR101C, strain arx1, stronger effect = lower value 1.01 | S. cerevisiae deletion strains, locus YDR150W, strain NUM1, stronger effect = lower value 1.02 | S. cerevisiae deletion strains, locus YDR162C, strain NBP2, stronger effect = lower value 1.03 | S. cerevisiae deletion strains, locus YDR318W, strain mcm21, stronger effect = lower value 1.01 | S. cerevisiae deletion strains, locus YDR388W, stronger effect = lower value 0.985 | S. cerevisiae deletion strains, locus YDR502C, strain sam2, stronger effect = lower value 1.03 | S. cerevisiae deletion strains, locus YEL061C, strain CIN8, stronger effect = lower value 1.02 | S. cerevisiae deletion strains, locus YER110C, stronger effect = lower value 1 | S. cerevisiae deletion strains, locus YER155C, strain BEM2, stronger effect = lower value 1 | S. cerevisiae deletion strains, locus YER167W, strain BCK2, stronger effect = lower value 1.04 | S. cerevisiae deletion strains, locus YGL078C, strain dbp3, stronger effect = lower value 0.995 | S. cerevisiae deletion strains, locus YGL086W, strain mad1, stronger effect = lower value 1.04 | S. cerevisiae deletion strains, locus YGL248W, strain PDE1, stronger effect = lower value 1.02 | S. cerevisiae deletion strains, locus YGR078C, strain PAC10, stronger effect = lower value 1.04 | S. cerevisiae deletion strains, locus YGR135W, strain pre9, stronger effect = lower value 1.02 | S. cerevisiae deletion strains, locus YGR229C, strain SMI1, stronger effect = lower value 1.03 | S. cerevisiae deletion strains, locus YGR252W, strain gcn5, stronger effect = lower value 1.03 | S. cerevisiae deletion strains, locus YHR030C, strain SLT2, stronger effect = lower value 1.01 | S. cerevisiae deletion strains, locus YHR079C, strain IRE1 (second series), stronger effect = lower value 1.01 | S. cerevisiae deletion strains, locus YHR094C, strain hxt1, stronger effect = lower value 0.995 | S. cerevisiae deletion strains, locus YHR129C, strain ARP1, stronger effect = lower value 1.02 | S. cerevisiae deletion strains, locus YHR200W, strain rpn10, stronger effect = lower value 1 | S. cerevisiae deletion strains, locus YIL066C, strain RNR3, stronger effect = lower value 1.03 | S. cerevisiae deletion strains, locus YIL073C, strain SPO22, stronger effect = lower value 1.02 | S. cerevisiae deletion strains, locus YIL125W, strain kgd1, stronger effect = lower value 0.981 | S. cerevisiae deletion strains, locus YIR030C, strain dcg1, stronger effect = lower value 0.996 | S. cerevisiae deletion strains, locus YJL095W, strain BCK1, stronger effect = lower value 1.03 | S. cerevisiae deletion strains, locus YJL134W, strain LCB3, stronger effect = lower value 1.01 | S. cerevisiae deletion strains, locus YJL168C, strain set2, stronger effect = lower value 0.996 | S. cerevisiae deletion strains, locus YJL187C, strain SWE1 (second series), stronger effect = lower value 1.03 | S. cerevisiae deletion strains, locus YJR043C, strain POL32, stronger effect = lower value 1.03 | S. cerevisiae deletion strains, locus YJR075W, strain HOC1, stronger effect = lower value 1.05 | S. cerevisiae deletion strains, locus YKL009W, strain mrt4, stronger effect = lower value 1.02 | S. cerevisiae deletion strains, locus YKL068W, stronger effect = lower value 0.999 | S. cerevisiae deletion strains, locus YKL085W, strain MDH1 (second series), stronger effect = lower value 0.99 | S. cerevisiae deletion strains, locus YKL085W, strain MDH1, stronger effect = lower value 0.99 | S. cerevisiae deletion strains, locus YKL190W, strain CNB1, stronger effect = lower value 1.01 | S. cerevisiae deletion strains, locus YKR001C, strain vps1, stronger effect = lower value 0.996 | S. cerevisiae deletion strains, locus YLR039C, strain RIC1, stronger effect = lower value 1.04 | S. cerevisiae deletion strains, locus YLR058C, strain SHM2, stronger effect = lower value 1.02 | S. cerevisiae deletion strains, locus YLR102C, strain apc9, stronger effect = lower value 0.99 | S. cerevisiae deletion strains, locus YLR262C, strain YPT6, stronger effect = lower value 1.08 | S. cerevisiae deletion strains, locus YLR268W, strain sec22, stronger effect = lower value 0.949 | S. cerevisiae deletion strains, locus YLR330W, strain CHS5, stronger effect = lower value 1.01 | S. cerevisiae deletion strains, locus YLR342W, strain FKS1 (second series), stronger effect = lower value 1.04 | S. cerevisiae deletion strains, locus YLR371W, strain rom2, stronger effect = lower value 0.987 | S. cerevisiae deletion strains, locus YLR418C, strain cdc73, stronger effect = lower value 1.04 | S. cerevisiae deletion strains, locus YML016C, strain PPZ1, stronger effect = lower value 1.02 | S. cerevisiae deletion strains, locus YML032C, strain rad52, stronger effect = lower value 0.979 | S. cerevisiae deletion strains, locus YML124C, strain tub3, stronger effect = lower value 0.991 | S. cerevisiae deletion strains, locus YMR078C, strain ctf18, stronger effect = lower value 0.995 | S. cerevisiae deletion strains, locus YMR223W, strain ubp8, stronger effect = lower value 1.04 | S. cerevisiae deletion strains, locus YMR263W, strain SAP30, stronger effect = lower value 1.04 | S. cerevisiae deletion strains, locus YMR307W, strain GAS1, stronger effect = lower value 1.07 | S. cerevisiae deletion strains, locus YNL067W, strain RPL9B, stronger effect = lower value 1.04 | S. cerevisiae deletion strains, locus YNL128W, strain TEP1, stronger effect = lower value 1.05 | S. cerevisiae deletion strains, locus YNL153C, strain GIM3, stronger effect = lower value 1.02 | S. cerevisiae deletion strains, locus YNL233W, strain BNI4, stronger effect = lower value 1.03 | S. cerevisiae deletion strains, locus YNL250W, strain rad50, stronger effect = lower value 0.995 | S. cerevisiae deletion strains, locus YNL271C, strain bni1, stronger effect = lower value 0.993 | S. cerevisiae deletion strains, locus YNL298W, strain CLA4, stronger effect = lower value 0.989 | S. cerevisiae deletion strains, locus YNL307C, strain MCK1, stronger effect = lower value 1.01 | S. cerevisiae deletion strains, locus YNL322C, strain KRE1, stronger effect = lower value 1.01 | S. cerevisiae deletion strains, locus YNR052C, strain pop2, stronger effect = lower value 0.991 | S. cerevisiae deletion strains, locus YOL006C, strain TOP1, stronger effect = lower value 1.03 | S. cerevisiae deletion strains, locus YOL012C, strain htz1 0.919 | S. cerevisiae deletion strains, locus YOL147C, strain pex11, stronger effect = lower value 0.995 | S. cerevisiae deletion strains, locus YOR061W, strain CKA2, stronger effect = lower value 1.02 | S. cerevisiae deletion strains, locus YOR069W, strain VPS5, stronger effect = lower value 1.01 | S. cerevisiae deletion strains, locus YOR136W, strain idh2, stronger effect = lower value 1.01 | S. cerevisiae deletion strains, locus YOR144C, strain elg1, stronger effect = lower value 0.984 | S. cerevisiae deletion strains, locus YOR184W, strain ser1, stronger effect = lower value 1.02 | S. cerevisiae deletion strains, locus YOR316C, strain cot1, stronger effect = lower value 0.997 | S. cerevisiae deletion strains, locus YPL055C, strain LGE1, stronger effect = lower value 1.05 | S. cerevisiae deletion strains, locus YPL241C, strain CIN2, stronger effect = lower value 1.02 | S. cerevisiae deletion strains, locus YPR119W, strain clb2, stronger effect = lower value 0.986 | S. cerevisiae deletion strains, locus YPR141C, strain kar3, stronger effect = lower value 0.978 | S. cerevisiae deletion strains, locus YPR163C, strain tif3, stronger effect = lower value 0.997 | S. cerevisiae deletion strains, locus YPR167C, strain met16, stronger effect = lower value 0.99 | S. cerevisiae deletion strains, strain wtn01, stronger effect = lower value 1 | S. cerevisiae strains, strain wild type, stronger effect = lower value 1.03

— PubChem BioAssay AID1159580 (chemical genetic matrix, 2015)
